We go through 20 compounds from PubChem BioAssay (NCI).

This is part of a sample that, as a whole, favours compounds with a hit. Of some 79,000 tested, about 15% had one in any assay. Values without a mark were called inactive. Active and inactive are the calls of the source. Cut-off read from the data, not from the text of the source: active = growth inhibition above about 70%; inactive = the rest.

Test [1] in a line: NCI Yeast Anticancer Drug Screen. Data for the rad50 strain (AID 155).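 Note: 0% = growth of vehicle-only cultures of the same strain.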 To be noted: S. cerevisiae rad50 strain growth inhibition; at 50.0 µM; hits give high values. The method, boiled down: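 Inhibition values express reduced yeast growth in compound-treated cultures relative to vehicle-treated controls.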
The nature of test [2]: NCI Yeast Anticancer Drug Screen. Data for the mec2-1 strain (AID 157). Conditions: S. cerevisiae mec2-1 strain, at 50.0 µM, hits give high values. Summed up:
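Using mec2-1 yeast: add compound, measure growth, express inhibition versus vehicle-treated cultures.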

A short description of test [3]: NCI Yeast Anticancer Drug Screen. Data for the sgs1 mgt1 strain (AID 161).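 Note: 0% = growth of cultures given vehicle only.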 To be noted: S. cerevisiae sgs1 mgt1 strain, at 50.0 µM, hits give high values. The method, boiled down:
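Yeast cells carrying a defined DNA-repair defect were exposed to test compounds. Growth inhibition was measured relative to vehicle-treated controls.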

A short description of test [4]: NCI Yeast Anticancer Drug Screen. Data for the cln2 rad14 strain (AID 165).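 Note: 0% = growth equal to vehicle treated cultures.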 Conditions: S. cerevisiae cln2 rad14 strain, at 50.0 µM, hits give high values. Summed up:
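Yeast strain cln2 rad14, bearing defects in cell cycle control and DNA repair, serves as the test system; values reflect growth inhibition compared with vehicle.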

A short description of test [5]: NCI Yeast Anticancer Drug Screen. Data for the bub3 strain (AID 167). To be noted: S. cerevisiae bub3 mutant strain, at 50.0 µM, hits give high values. The method, boiled down:
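Steps: expose the mutant yeast strain to compound; grow alongside vehicle-treated cultures; measure growth; express inhibition against the vehicle cultures.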

Test [6] in a line: NCI Yeast Anticancer Drug Screen. Data for the mlh1 rad18 strain (AID 175). Conditions: S. cerevisiae mlh1 rad18 strain growth inhibition; at 50.0 µM; hits give high values. Summed up:
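Steps: expose repair-defective yeast to compound; measure growth; express inhibition against vehicle-treated controls.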

For `COc1ccc(C(=O)O[C@H]2[C@@H]3C=CO[C@@H](OC4OC(CO)C(O)C(O)C4O)[C@@H]3[C@@]3(CO)O[C@@H]23)cc1O` (stereo not given in full), the growth inhibition in test [1] is 31.9%; in test [2], 23.9%; in test [3], -3.4%; in test [4] it was 11.7%; in test [5], 34.3%; in test [6], 38.6%.

As to `CCOC(=O)NN(C(=O)OCC)c1c(NN)n(C)c(=O)n(C)c1=O`, the growth inhibition in test [1] was 2.7%; in test [2] it was -19.7%; in test [3] it was 9.2%; in test [4], -10.4%; in test [5], 12.4%; in test [6] it was -11.5%.

For the compound `C/C(=N/NC(=O)c1ccccc1)C(=O)c1ccccc1`, the growth inhibition in test [1] was -4.4%; in test [2], -12.2%; in test [3] it was -2.65%; in test [4] it was -1.2%; in test [5], 6%; in test [6], -0.15%.

`CCN(CC)CCOc1ccc(C)c2c1C(=O)CC2`: the growth inhibition is -27.6% in test [1]; -9.2% in test [2]; -8.45% in test [3]; -8.7% in test [4]; 21.4% in test [5]; -23.6% in test [6].

On to `CC(CO)c1ccccc1` (stereo not given), for which the growth inhibition in test [1] was 8.15%; in test [2], 1.15%; in test [3], -13.9%; in test [4], -32.5%; in test [5], -13.4%; in test [6] it was -4%.

As for `CCc1ccc(N=Nc2c(F)c(F)c(N)c(F)c2F)cc1`, the growth inhibition was 6.1% in test [1]; -11.3% in test [2]; 2.4% in test [3]; 2.85% in test [4]; 0.55% in test [5]; 14.3% in test [6].

On to `Cc1cccc(-c2c3ccccc3cc3ccccc23)c1`, for which the growth inhibition in test [1] is 6.35%; in test [2] it was 14.2%; in test [3], 7.55%; in test [4] it was -3.1%; in test [5] it was 2.35%; in test [6] it was 11.6%.

On to `O=C(NCc1ccccc1)C1C2C=CC(C2)C1C(=O)NCc1ccccc1` (stereo not given), for which the growth inhibition is -6.65% in test [1]; -10.8% in test [2]; 30.4% in test [3]; -6.3% in test [4]; 18.1% in test [5]; 5.85% in test [6].

As for `CC(C)(C)C1=CC(=C2C(=O)C(=O)c3ccccc3C2=O)C=C(C(C)(C)C)C1=O`, the growth inhibition in test [1] was -3.2%; in test [2], -22.2%; in test [3] it was -12.7%; in test [4], 6.85%; in test [5], 22.4%; in test [6], -21.5%.

For the compound `CC(C)(O)C(c1ccccc1)S(=O)(=O)O` (stereo not given), the growth inhibition is -2.5% in test [1]; -18.6% in test [2]; -0.3% in test [3]; -27.4% in test [4]; -0.45% in test [5]; 48.5% in test [6].

As for `CCCCCNC(=S)NNC(N)=O`, the growth inhibition was 4.2% in test [1]; -0.15% in test [2]; -12.8% in test [3]; -0.7% in test [4]; 5.25% in test [5]; -0.75% in test [6].

With `CC(=O)N(C)c1ccc(NC(=O)Nc2c(C)cccc2C)cc1`, the growth inhibition in test [1] was 6.55%; in test [2], 10%; in test [3], 10.7%; in test [4], 4.85%; in test [5] it was 19.6%; in test [6], 15.6%.

On to `COc1cc(Nc2cc(Cl)cc(Cl)c2)nc(N)n1`, for which the growth inhibition is 76.4% (active) in test [1]; 81% (active) in test [2]; 6.5% in test [3]; 7.9% in test [4]; 9.35% in test [5]; 89.6% (active) in test [6].

In the case of `NNC1CCN(Cc2ccccc2)CC1`, the growth inhibition in test [1] is 2.5%; in test [2], -16.8%; in test [3], 0.25%; in test [4], 22.2%; in test [5], -1.9%; in test [6], 14.2%.

For `Cc1ccc(NC(=O)Nc2cccc(Cl)c2)cc1C`, the growth inhibition is -0.1% in test [1]; 5.05% in test [2]; -4.95% in test [3]; -17.2% in test [4]; 5.1% in test [5]; -16.6% in test [6].

Turning to `C1COC(C2=NCCO2)=N1`, the growth inhibition in test [1] is -12.5%; in test [2] it was 2.6%; in test [3] it was -14.1%; in test [4] it was -42%; in test [5], 6.1%; in test [6], -0.4%.

As to `c1ccc2c(c1)NC(N1CCCCC1)=Nc1ncncc1-2`, the growth inhibition in test [1] was 14.8%; in test [2] it was -8.15%; in test [3] it was 7.75%; in test [4], -15.1%; in test [5], -1.7%; in test [6], 2%.

With `NCCCCCCN1CCN(c2cccc(Cl)c2)CC1`, the growth inhibition in test [1] was 14.2%; in test [2], 21.9%; in test [3], 14.8%; in test [4], 7.55%; in test [5], 13.8%; in test [6], -13.4%.

For the compound `C=C(C)c1ccccc1N`, the growth inhibition in test [1] was -1.75%; in test [2], -40.4%; in test [3] it was -4.65%; in test [4], 6.95%; in test [5], -26.4%; in test [6], 14.1%.

Take `O=C1NC(=O)C2CCC12` (stereo not given): the growth inhibition in test [1] is 1.95%; in test [2], -4.2%; in test [3], 1.45%; in test [4] it was -20.7%; in test [5] it was 8.95%; in test [6], 18.2%.
